# KDM5B inh = blocks human KDM5B histone demethylase activity; KDM5B demethylase, FDH-coupled NADH fluorescence (FDH is formaldehyde dehydrogenase); Potency, µM (series often up to 57.7 µM), hits mostly inhibitors; 2.6% of 220,000 active; active means well fitted inhibition curve with a large enough effect; inconclusive means small, poorly fitted or top-dose-only effect; inactive means no such curve, though single readings can be large or run the other way; further: potency means the concentration at half of the fitted maximal effect; 0% is about no effect; nearly all actives have a fitted effect of over 70% in size
#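 Measured: NADH fluorescence change, 30 min, RT. System: KDM5BΔAP 200 nM final, H3K4me3 peptide, α-KG, Fe(II), ascorbate, NAD⁺ plus FDH, pH 7.5 HEPES. Compounds: titrated, 10 min pre-incubation with enzyme.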
# IP6K1 inhibitor = blocks human inositol hexakisphosphate kinase 1. IP6K1 kinase, ADP-Glo luminescence, 2 h; active compounds read low. activity change, % (series mostly up to about 58 µM). 0.81% of 140,000 active. AID 1645851; in the data active means activity change below about -25%; further: on the % scale 0 is the no-effect control and ±100 the full control effect
#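 ADP-Glo luminescence measures ADP made by human IP6K1 during a 2 h RT reaction with ATP/IP6 (mix at 1.3 mM/130 uM); top library doses 57.5 and 19.1 uM final.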
# * marks the source's active call; other numbers are inactive results; i = inactive; ? = inconclusive; / = not tested or not shown; ! = a repeat was not active. An excerpt weighted towards active compounds, which were near 2.8% of everything screened.
SMILES,KDM5B inh,IP6K1 inhibitor
CCOc1ccccc1NC(=O)c1cc2n(n1)CC(c1ccc(Cl)cc1)OC2 (stereo not drawn),22.4µM*,-2.2
Cc1ncc2n1C(=O)N(C1CCN(Cc3ccncc3)CC1)C2,39.8µM*,7.2
O=C(Cn1cc(C(F)(F)F)ccc1=O)Nc1cc(C(F)(F)F)ccc1Cl,i,/
CCCc1noc(-c2cccn3c(CNC(=O)c4ccc(OC)cc4)nnc23)n1,?,5.3
CCc1cc(CC[C@]2(C3CCCC3)CC(O)=C(Cc3nc4nc(C)cc(C)n4n3)C(=O)O2)cc(CC)n1,/,10.8
COc1cc(CNc2nc(-c3c(C)noc3C)cc3cc(C)oc23)cc(OC)c1,31.6µM*,10.2
N#C/C(=C/c1ccc(Oc2ccccc2)cc1)c1nc2ccccc2[nH]1,i,/
COc1ccc(CCc2nc3nccc(-c4cccs4)n3n2)cc1,i,2.4
CC(C)Nc1ncnc2c1CN(C1CCCNCC1)C(=O)CN2C (stereo not drawn),?,0.0
Cc1noc2c(NCCN3CCOCC3)cc(-c3ccsc3)nc12,i,-10.6
O=C(CCn1cnc(-c2ccccc2)c1-c1cc2ccccc2[nH]1)N1CCCC1,?,-14.0
CCCN1C(=O)Cc2ccccc2C1C(=O)NCc1ccccc1Cl (stereo not drawn),i,8.8
Cc1nc(-c2cnccn2)n(CC(=O)Nc2cccc(C#N)c2)c(=O)c1C,i,3.5
CN(c1cc(=O)c2ccnc(-c3cccc(CO)c3)c2o1)C1CCOCC1,39.8µM*,-19.3
COC(=O)CN1C(=O)[C@@H]2C[C@@H](O)CN2C2(CN(Cc3ccc(F)cc3)C2)C1=O,i,-18.6
Cc1cccc(C(=O)Nc2ccc(CCC(=O)N(C)C)cc2)c1,i,/
Cc1ccc(C(C(=O)Nc2ccc3c(c2)OCCO3)N(C)C(=O)Cc2cccs2)cc1 (stereo not drawn),i,/
COc1ccc(OC)c([S+](=O)([O-])c2nnn3c2nc(NC2CCCC2)c2ccccc23)c1,?,3.5
Cc1noc(C)c1-c1nccc2c(=O)cc(N(C)C3CCOCC3)oc12,?,-10.3
CCOC(=O)N1CCN(C(=O)CN(c2cc(Cl)ccc2OC)S(C)(=O)=O)CC1,i,/
Cc1ccccc1S(=O)(=O)N1CCCC(CCC(=O)NC2CC2)C1 (stereo not drawn),14.1µM*,2.0
CCn1c(CO)nnc1C1CC(NC(=O)c2sccc2N)C1 (stereo not drawn),11.2µM*,14.0
COc1ccccc1-c1ccc2c(C(=O)N3CCC(C#N)CC3)nn(C)c2n1,/,10.4
Cc1ccc(-c2cc3c(=O)n(CCNC(=O)Cc4cccs4)ccn3n2)cc1C,i,-9.6
Cn1cnc2ccc(-c3ccsc3)nc2c1=O,35.5µM*,-2.0
SMILES,KDM5B inh,IP6K1 inhibitor
CCOc1ccc(-c2nc(C3CC(=O)N(c4ccc(F)c(Cl)c4)C3)no2)cc1OCC (stereo not drawn),31.6µM*,-9.2
CCCCNC(=S)NCCc1c(C)[nH]c2ccc(C)cc12,i,/
CC(C)c1noc(-c2cccn3c(CNC(=O)c4cccc5[nH]ccc45)nnc23)n1,?,2.2
Cc1[nH]cnc1-c1nccn1-c1ccc(CCC(=O)NC2CC2)cc1,i,52.5
O=C1COc2ccc(-c3ccncc3)nc2CN1Cc1ccc(C(F)(F)F)cc1,39.8µM*,-8.7
CCOc1ccc(S(=O)(=O)N2CCc3nc4cc[nH]n4c(=O)c3C2)cc1,?,1.3
COc1ccc(-c2nc(C)nc3c2CN(C(=O)Nc2ccc(Cl)cc2)CC3)cc1,/,-4.9
O=C(c1ccc(F)cc1)N1CCC2(CC1)COc1ccccc1NC2=O,i,32.5
CCc1[nH]c2ccc(CNC(=O)Cc3cnc4c(C)cccn34)cc2c1C,?,-18.4
COc1ccc(-c2nc(-c3nnn4c3COC(c3ccccc3Cl)C4)no2)cc1F (stereo not drawn),12.6µM*,5.9
CC(c1nc(-c2cccc(C(F)(F)F)c2)no1)N1CCN(C(=O)Nc2cccc(C#N)c2)CC1 (stereo not drawn),i,/
COCC(=O)N1CCc2nc(C)nc(-c3ccc(OC)cc3)c2C1,31.6µM*,12.1
CCOc1ccc(-c2ccnc(N3CCC(NC(C)=O)CC3)n2)cc1C(=O)O,31.6µM*,-7.7
O=C(Cc1ccsc1)N1CCC(c2noc(C3CC3)n2)C1 (stereo not drawn),i,-6.9
CCc1c(C(=O)NCc2ccc(OC)c(OC)c2)csc1C,i,/
CCC1CN(C(=O)c2ccc3nc(-c4ccccc4)cn3c2)CCN1C(C)C (stereo not drawn),28.2µM*,5.2
Cc1nc(-n2nc(C)c(Cl)c2C)sc1C(=O)N1CCOCC1,i,/
CC(=O)N[C@@H]1CN(Cc2cc(=O)n3[nH]cnc3n2)C[C@H]1c1ccc(C)o1,22.4µM*,20.6
CC1(COc2cccnc2)COc2ccc(C(=O)NCc3cnccn3)cc2N1 (stereo not drawn),i,-8.4
CSc1ccc(NC(=O)c2cc3c(s2)CN(C2CC2)C3)cc1,22.4µM*,-4.8
CC1(c2ccccc2)N(Cc2ccccc2)C(=O)OC12CCN(Cc1cccc(C#N)c1)CC2 (stereo not drawn),?,3.4
CC(C)NC(=O)c1ccc2nccn2c1,141µM*,-11.1
COc1ccc(C2Cn3nnc(-c4noc(-c5ccccc5Cl)n4)c3CO2)cc1 (stereo not drawn),i,-0.4
Cc1cccc(OCCc2noc(C3CN(C(=O)CCC4CCCC4)C3)n2)c1,i,5.9
CC(C)n1nc(OC(C)(C)C(=O)Nc2ccccc2)c2cc(CN3CCOCC3)ccc21,?,-11.5
SMILES,KDM5B inh,IP6K1 inhibitor
O=C(O)CCn1ncc2cc(OCC3CCN(c4ncc(F)cn4)CC3)ccc21,35.5µM*,-9.2
O=C(NCC1CC1)C1(CCO)CCN(c2ncccn2)C1 (stereo not drawn),/,2.3
CCCc1noc(-c2ccn3c(CNC(=O)c4ccccc4OC)nnc3c2)n1,3.16µM*,28.8
Cc1nccn1CCN(C)c1ccc(-c2nc(COc3ccccc3)no2)cn1,22.4µM*,3.4
Cc1ccc([S+](=O)([O-])NC2CCCN(Cc3cccc(-c4ccc(C)c(Cl)c4)c3)C2)cc1 (stereo not drawn),/,-7.1
CC(C)c1noc(-c2cccn3c(CNC(=O)Cc4ccc(F)cc4)nnc23)n1,14.1µM*,0.5
CN(C)c1cccc(C(=O)N2CCC3(CC2)NC(=O)N(Cc2ccc(F)cc2)C3=O)c1,i,-8.4
Cc1nn(C(=O)CCCC(=O)N2CCC(Cc3nncn3C(C)C)CC2)c2ccccc12,i,16.7
O=C(NC1CC1)C1(CCO)CCN(c2ncccn2)C1 (stereo not drawn),?,3.1
Cc1ccc(-c2cccc(COc3cnc4c(ccn4CC(=O)O)c3)c2)cc1,35.5µM*,-12.6
CCOc1ccc(-c2nc(C3CC(=O)N(c4ccc(Cl)cc4)C3)no2)cc1 (stereo not drawn),31.6µM*,-4.2
O=C(Nc1ccccc1)N1CCC(c2nnc3n2CCNC3)CC1,?,3.0
O=S(=O)(c1ccccc1F)N1CCN(c2nc(-c3cccs3)nc3ccccc23)CC1,i,/
O=C(CCc1ncc(-c2ccccc2F)o1)NCC(O)CN1CCOCC1 (stereo not drawn),i,/
Cc1nc(-c2cn(C3CCCN(C(=O)c4cc5ccccc5[nH]4)C3)nn2)no1 (stereo not drawn),?,-3.8
Cc1ccccc1-c1[nH]nc2ncc(-c3cccc(O)c3)nc12,?,4.2
CC1(COc2ccc3[nH]ccc3c2)COc2ccc(C(=O)Nc3cccnc3)cc2N1 (stereo not drawn),35.5µM*,-21.1
c1ccc(CCn2cccc2)cc1,i,/
